The source of these data is PubChem BioAssay (NCATS).

Structures are written as SMILES. Records with an inconclusive call do not appear. A call without a number means that no potency is given here. Calls of active or inactive are those of the source. Calls follow the shape of the dose curve; as a rule, active = well fitted curve in the direction sought with a large enough effect; inconclusive = small, poorly fitted or top-dose-only effect, or another doubt; inactive = no such curve, though single readings can be large; an effect the other way counts as inactive or inconclusive.

Sequence of Metallo-beta-lactamase type 2 (Klebsiella pneumoniae) (C7C422 whole entry, looked up): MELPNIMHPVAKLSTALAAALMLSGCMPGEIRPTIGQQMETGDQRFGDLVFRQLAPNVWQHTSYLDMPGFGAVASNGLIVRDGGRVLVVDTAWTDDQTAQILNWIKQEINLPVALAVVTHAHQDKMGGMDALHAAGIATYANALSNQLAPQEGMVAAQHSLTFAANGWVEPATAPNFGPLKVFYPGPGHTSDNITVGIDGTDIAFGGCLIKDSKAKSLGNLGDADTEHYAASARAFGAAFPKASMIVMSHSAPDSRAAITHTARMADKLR
Sequence of Glutathione peroxidase 1 (Homo sapiens) (P07203 whole entry, looked up): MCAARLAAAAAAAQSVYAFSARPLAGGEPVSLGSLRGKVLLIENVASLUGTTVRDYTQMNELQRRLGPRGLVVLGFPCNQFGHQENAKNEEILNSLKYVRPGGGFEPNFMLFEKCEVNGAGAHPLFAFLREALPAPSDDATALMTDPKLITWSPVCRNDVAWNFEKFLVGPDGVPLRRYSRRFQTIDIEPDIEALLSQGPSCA

System in one test: not listed separately
Briefly: Viability counterscreen for antagonist of constitutive androstane receptor (CAR) against the NCATS DSHEA and TCM libraries (AID 1794837).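 Also: compound exposure lasted 24 h before viability reading.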 Conditions: CAR reporter cell line viability counterscreen, qHTS; series mostly up to 40 µM. Put shortly: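 HepG2-CYP2B6-hCAR cells (2,500/well) were allowed to attach for 5 h, then exposed to compounds with 48 uM CITCO for 24 h at 37C. Viability was read by CellTiter-Fluor fluorescence after 1 h.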
In the case of `O=C(O)c1cccnc1`, the result was inactive.
Regarding `NNC(=O)c1ccncc1`, the result was inactive.
On the same count and under the same terms, with `COc1ccc2cc3[n+](cc2c1OC)CCc1cc2c(cc1-3)OCO2` the entry was “inactive”.

System in the next test: not listed separately
Put plainly: Viability counterscreen for agonist of constitutive androstane receptor (CAR) against the NCATS DSHEA and TCM libraries (AID 1794838). As to conditions: HepG2 cell viability counterscreen, CAR agonist assay, co-treated with 0.75 µM CAR antagonist; series mostly up to 40 µM. Put shortly: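 HepG2-CYP2B6-hCAR cells (2,500/well) attached 5 h, then got compounds plus 0.75 uM PK11195 final. After 24 h at 37C, viability read by CellTiter-Fluor fluorescence (Ex/Em 405/540 nm).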
(In general: The purpose of a counterscreen is to sort out artefacts and off-target activity.)
With `O=C(O)c1cccnc1`, the result was inactive.
`NNC(=O)c1ccncc1`: the outcome was inactive.
Consider `COc1ccc2cc3[n+](cc2c1OC)CCc1cc2c(cc1-3)OCO2`, for which the outcome was inactive.

System in the next test: not listed separately
Briefly: HepG2 viability counterscreen (readout 2: ATP content) against the NCATS DSHEA and TCM libraries (AID 1794840).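 Also: HepG2 cells exposed to substances for about 24 h.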 As to conditions: ATP content luminescence; series mostly up to 27.3 µM. Put shortly:
(§1)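 HepG2 cells (1,000 cells/well) attached ~4 h, then treated ~24 h at 37C with substances. Protease activity read by GF-AFC (25 uM final, 30 min, Ex/Em 380/510 nm); ATP content then by CellTiter-Glo luminescence.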
Regarding `O=C(O)c1cccnc1`, the result was inactive.
On to `NNC(=O)c1ccncc1`, for which the result was inactive.
On the same count and under the same terms, the value for `COc1ccc2cc3[n+](cc2c1OC)CCc1cc2c(cc1-3)OCO2` was “inactive”.

System in another test: not listed separately
Briefly: HepG2 viability counterscreen (readout 1: protease activity) against the NCATS DSHEA and TCM libraries (AID 1794841).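 Also: cells exposed to compounds for about 24 h before the protease read.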 Conditions: qHTS concentration series; series mostly up to 27.3 µM. Put shortly: as §1
Take `O=C(O)c1cccnc1`: the result was inactive.
For `NNC(=O)c1ccncc1`, the call was inactive.
For `COc1ccc2cc3[n+](cc2c1OC)CCc1cc2c(cc1-3)OCO2`, the result was inactive.

A further test concerns the target Metallo-beta-lactamase type 2 (Klebsiella pneumoniae) (UniProt C7C422). Briefly: qHTS to identify inhibitors of the New Delhi Metallo-beta-lactamase (NDM): assay validation screen against the NCATS LOPAC Collection (AID 1794843). Conditions: NDM-1 enzyme, nitrocefin hydrolysis, absorbance 485 nm; series mostly up to 38.4 µM. Summed up: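 Absorbance at 485 nm from nitrocefin turnover (50 uM solution added), read at plateau, gives the read-out. Compounds in DMSO were incubated first with 2 nM final NDM-1 in pH 7.0 HEPES buffer containing 1 uM ZnSO4 and 0.01% Tween20.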
Consider `NC(=O)c1cccc(N)c1`, for which the compound was called inactive.
For `COc1cc2ncnc(Nc3cccc(Cl)c3)c2cc1OC`, the compound was classed as inactive.
Turning to `NC(=O)c1ccc2[nH]ccc2c1`, the call was inactive.
Take `CC1CC2C3CCC4=CC(=O)C=C[C@]4(C)[C@@]3(F)[C@@H](O)C[C@]2(C)[C@@]1(O)C(=O)CO` (some centres undefined): the outcome was inactive.
Turning to `CCCCS(=N)(=O)CCC(N)C(=O)O` (centres undefined), the outcome was inactive.
On to `COc1cc2nc(N3CCCN(C)CC3)nc(NC3CCN(Cc4ccccc4)CC3)c2cc1OC`, for which the result was inactive.
Turning to `Cc1ccc(S(=O)(=O)N[C@@H](Cc2ccccc2)C(=O)CCl)cc1`, the outcome was inactive.
On the same count and under the same terms, with `CCN(CC)CCn1c(=O)c(Cc2ccc(OC)cc2)nc2ccccc21` the entry was “inactive”; with `CC(C)NCC(O)c1ccc(NS(C)(=O)=O)cc1` (centres undefined), “inactive”.
Take `OCc1ccc(-c2nn(Cc3ccccc3)c3ccccc23)o1`: the outcome was inactive.
For `Nc1nc(N)c2nc(CNc3ccc(C(=O)NC(CCC(=O)O)C(=O)O)cc3)cnc2n1` (centres undefined), the outcome was inactive.
Take `O=C(O)C1CCCN(CCC=C(c2ccccc2)c2ccccc2)C1` (centres undefined): the compound was called inactive.
With `CCN(CC)CC#CCOC(=O)C(O)(c1ccccc1)C1CCCCC1` (centres undefined), the call was inactive.
Turning to `CC1=C(C(=O)O)N2C(=O)[C@@H](NC(=O)C(N)c3ccccc3)[C@H]2SC1` (some centres undefined), the compound was called inactive.
As for `CCN1CCCC1CNC(=O)c1cc(S(N)(=O)=O)ccc1OC` (centres undefined), the call was inactive.
For the compound `CNS(=O)(=O)CCc1ccc2[nH]cc(C3CCN(C)CC3)c2c1`, the result was inactive.

Another test addresses Glutathione peroxidase 1 (Homo sapiens) (UniProt P07203). Put plainly: Primary qHTS Assay for Inhibitors of Recombinant Selenoprotein Glutathione Peroxidase 1 (GPX1) (AID 1845191). Also: nearly all actives have a fitted effect of over 65% in size. As to conditions: recombinant GPX1, GR-coupled NADPH fluorescence, 15 min; series mostly up to 48.8 µM. Summed up:
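GR-coupled assay: compounds preincubated 30 min at room temperature with GPX1, then reaction started with CHP; final 10 nM GPX1, 1 mM GSH, 0.5 mM CHP, 0.5 mM NADPH, 100 nM GR, 0.01% BSA, pH 7.5 Tris buffer. NADPH fluorescence (340/450 nm) read at 0 and 15 min.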
A general note: In qHTS, concentration-response curves come from the screen itself.
`Nc1nc(=S)c2[nH]cnc2[nH]1`: the Potency result is “inactive”.
As to `NC(=O)c1cccc(N)c1`, the Potency entry is “inactive”.
As to `COc1cc2ncnc(Nc3cccc(Cl)c3)c2cc1OC`, the Potency entry was “inactive”.
For `NC(=O)c1ccc2[nH]ccc2c1`, the Potency result was “inactive”.
For `CCn1cc(C(=O)O)c(=O)c2cc(F)c(N3CCN(C)CC3)cc21`, the Potency result was “inactive”.
With `O=C(O)CSCC(=O)NC1CCSC1=O` (centres undefined), the Potency entry was “inactive”.
Same read-out and setting: the value for `Cc1cccc(Nc2ccncc2S(=O)(=O)NC(=O)NC(C)C)c1` was “inactive”; that for `COc1c(N2CCNC(C)C2)c(F)cc2c(=O)c(C(=O)O)cn(C3CC3)c12` (centres undefined) was “inactive”.
`COC(c1ccccc1)(c1ccccc1)[C@H](Oc1nc(C)cc(C)n1)C(=O)O`: the Potency entry was “inactive”.
With `Cn1nnc2c(C(N)=O)ncn2c1=O`, the Potency entry is “inactive”.
As to `CC(C)C[C@H](NC(=O)[C@H](CCc1ccccc1)NC(=O)CN1CCOCC1)C(=O)N[C@@H](Cc1ccccc1)C(=O)N[C@@H](CC(C)C)C(=O)[C@@]1(C)CO1`, the Potency result was “inactive”.
In the case of `CC1CC2C3CCC4=CC(=O)C=C[C@]4(C)[C@@]3(F)[C@@H](O)C[C@]2(C)[C@@]1(O)C(=O)CO` (some centres undefined), the Potency entry is “inactive”.
Regarding `CCCCS(=N)(=O)CCC(N)C(=O)O` (centres undefined), the Potency entry was “inactive”.
On the same count and under the same terms, the value for `C[C@]12C=CC(=O)C=C1CC[C@@H]1[C@@H]2C(=O)C[C@@]2(C)[C@H]1CC[C@]2(O)C(=O)CO` was “inactive”; that for `COc1cc2nc(N3CCCN(C)CC3)nc(NC3CCN(Cc4ccccc4)CC3)c2cc1OC` was “inactive”.
Regarding `Cc1ccc(S(=O)(=O)N[C@@H](Cc2ccccc2)C(=O)CCl)cc1`, the Potency entry was “inactive”.
Turning to `COc1cc(NS(=O)(=O)c2ccc(N)cc2)nc(OC)n1`, the Potency entry was “inactive”.
Take `Cc1ccnc2c1NC(=O)c1cccnc1N2C1CC1`: the Potency result is “inactive”.
For `CCN(CC)CCn1c(=O)c(Cc2ccc(OC)cc2)nc2ccccc21`, the Potency result was “inactive”.
Still for that read-out and setting: the value for `CC(C)NCC(O)c1ccc(NS(C)(=O)=O)cc1` (centres undefined) was “inactive”.
As to `OCc1ccc(-c2nn(Cc3ccccc3)c3ccccc23)o1`, the Potency entry was “inactive”.
`C[C@@H]1C[C@H]2[C@@H]3CCC4=CC(=O)C=C[C@]4(C)[C@@]3(Cl)[C@@H](O)C[C@]2(C)[C@@]1(OC(=O)c1ccco1)C(=O)CCl`: the Potency result is “inactive”.
Consider `Nc1nc(N)c2nc(CNc3ccc(C(=O)NC(CCC(=O)O)C(=O)O)cc3)cnc2n1` (centres undefined), for which the Potency entry was “inactive”.
Same read-out and setting: the value for `CCn1cc(C(=O)O)c(=O)c2cc(F)c(N3CCNCC3)cc21` was “inactive”.
`CCOc1cc(N)c(Cl)cc1C(=O)NCC1CN(Cc2ccc(F)cc2)CCO1` (centres undefined): the Potency result was “inactive”.
Consider `O=C(O)C1CCCN(CCC=C(c2ccccc2)c2ccccc2)C1` (centres undefined), for which the Potency result was “inactive”.
